# Publication PMC7862700, “An all-to-all approach to the identification of sequence-specific readers for epigenetic DNA modifications on cytosine”
# Legend:
# Assay in all cases: DAPPL (digital affinity profiling via proximity ligation, sequencing); 10 mM Tris-HCl pH 7.5, 50 mM NaCl, 1 mM DTT, 4% glycerol, room temperature, 30 min; GST-TFs on glutathione beads, 16-mer random dsDNA library, 0.1% formaldehyde crosslink after washing; high values mean tight binding
# FLI1 = target: T1, FLI1 (Homo sapiens, UniProt Q01543 1-452); conditions: protein: recombinant; tags: N-terminal GST; dsDNA, one strand shown
# T1 sequence: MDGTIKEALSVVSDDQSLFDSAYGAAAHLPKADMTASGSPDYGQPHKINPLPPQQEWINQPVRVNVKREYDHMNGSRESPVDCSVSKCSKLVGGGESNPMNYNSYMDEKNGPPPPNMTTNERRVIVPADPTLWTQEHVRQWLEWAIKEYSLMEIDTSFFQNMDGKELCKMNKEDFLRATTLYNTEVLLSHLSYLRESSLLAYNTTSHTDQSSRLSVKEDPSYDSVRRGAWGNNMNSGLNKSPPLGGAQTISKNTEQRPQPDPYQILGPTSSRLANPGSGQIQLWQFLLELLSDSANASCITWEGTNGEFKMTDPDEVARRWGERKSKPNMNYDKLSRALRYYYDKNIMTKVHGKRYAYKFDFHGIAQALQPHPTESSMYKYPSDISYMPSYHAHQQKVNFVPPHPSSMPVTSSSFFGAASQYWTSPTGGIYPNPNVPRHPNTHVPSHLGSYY
# How it was run: (§1)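 Each value of binding signal is a hexamer's read frequency for a factor divided by the same hexamer's frequency in the tag-only sample. Barcoded, bead-captured GST fusions of human transcription factors made in yeast were pooled with that sample and incubated with 200 nmole of a random double-stranded 16-mer DNA library in Tris/NaCl/DTT/glycerol buffer at room temperature for 30 min. Washing, 0.1% formaldehyde crosslinking, proximity ligation, PCR and Illumina NextSeq500 sequencing followed.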
# ELK1 = target: T2, ELK1 (Homo sapiens, UniProt P19419 1-428); conditions: protein: recombinant; tags: N-terminal GST; dsDNA, one strand shown
# T2 sequence: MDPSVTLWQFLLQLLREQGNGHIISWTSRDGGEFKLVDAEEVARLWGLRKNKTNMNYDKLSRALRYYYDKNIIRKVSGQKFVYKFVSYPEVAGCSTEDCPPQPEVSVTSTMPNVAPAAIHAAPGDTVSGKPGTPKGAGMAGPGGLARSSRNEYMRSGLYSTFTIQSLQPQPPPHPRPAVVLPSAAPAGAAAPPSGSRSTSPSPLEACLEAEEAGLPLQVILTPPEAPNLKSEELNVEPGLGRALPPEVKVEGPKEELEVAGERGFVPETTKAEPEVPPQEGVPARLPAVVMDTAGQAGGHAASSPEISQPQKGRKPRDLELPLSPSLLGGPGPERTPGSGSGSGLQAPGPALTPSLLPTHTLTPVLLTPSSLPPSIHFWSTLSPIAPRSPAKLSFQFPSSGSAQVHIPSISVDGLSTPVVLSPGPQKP
# How it was run: as §1
# GABPA = target: T3, GABPA (Homo sapiens, UniProt Q06546 1-454); conditions: protein: recombinant; tags: N-terminal GST; dsDNA, one strand shown
# T3 sequence: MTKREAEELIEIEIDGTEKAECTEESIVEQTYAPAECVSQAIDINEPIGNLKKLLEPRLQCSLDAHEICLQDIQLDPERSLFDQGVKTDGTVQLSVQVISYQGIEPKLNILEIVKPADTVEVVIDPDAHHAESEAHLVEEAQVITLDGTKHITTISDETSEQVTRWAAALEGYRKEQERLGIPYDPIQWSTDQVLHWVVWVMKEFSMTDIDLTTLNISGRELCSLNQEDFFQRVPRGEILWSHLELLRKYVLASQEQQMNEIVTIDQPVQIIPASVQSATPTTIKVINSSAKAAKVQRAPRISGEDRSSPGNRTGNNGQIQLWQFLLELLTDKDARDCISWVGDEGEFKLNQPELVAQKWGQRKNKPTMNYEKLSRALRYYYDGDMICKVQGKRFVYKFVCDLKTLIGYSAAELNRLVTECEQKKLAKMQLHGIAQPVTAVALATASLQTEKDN
# How it was run: as §1
# ERG = target: T4, ERG (Homo sapiens, UniProt P11308 1-479); conditions: protein: recombinant; tags: N-terminal GST; dsDNA, one strand shown
# T4 sequence: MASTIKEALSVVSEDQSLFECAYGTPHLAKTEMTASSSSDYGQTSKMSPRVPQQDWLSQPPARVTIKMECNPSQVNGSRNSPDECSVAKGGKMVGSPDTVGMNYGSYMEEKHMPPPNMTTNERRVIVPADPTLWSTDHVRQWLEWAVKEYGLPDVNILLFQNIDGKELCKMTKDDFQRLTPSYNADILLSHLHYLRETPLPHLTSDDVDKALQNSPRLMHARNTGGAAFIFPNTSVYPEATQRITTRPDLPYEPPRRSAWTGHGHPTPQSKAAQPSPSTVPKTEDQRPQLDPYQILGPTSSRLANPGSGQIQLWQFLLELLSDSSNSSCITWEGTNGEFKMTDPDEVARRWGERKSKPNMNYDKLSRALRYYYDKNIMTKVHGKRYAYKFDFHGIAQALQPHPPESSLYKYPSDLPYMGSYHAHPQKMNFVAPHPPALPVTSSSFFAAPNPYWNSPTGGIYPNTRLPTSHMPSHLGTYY
# How it was run: as §1
# ELF1 = ELF1 (Homo sapiens, UniProt P32519 1-619); conditions: protein: recombinant; tags: N-terminal GST; dsDNA, one strand shown
# How it was run: as §1
# EHF = target: T5, EHF (Homo sapiens, UniProt Q9NZC4 1-300); conditions: protein: recombinant; tags: N-terminal GST; dsDNA, one strand shown
# T5 sequence: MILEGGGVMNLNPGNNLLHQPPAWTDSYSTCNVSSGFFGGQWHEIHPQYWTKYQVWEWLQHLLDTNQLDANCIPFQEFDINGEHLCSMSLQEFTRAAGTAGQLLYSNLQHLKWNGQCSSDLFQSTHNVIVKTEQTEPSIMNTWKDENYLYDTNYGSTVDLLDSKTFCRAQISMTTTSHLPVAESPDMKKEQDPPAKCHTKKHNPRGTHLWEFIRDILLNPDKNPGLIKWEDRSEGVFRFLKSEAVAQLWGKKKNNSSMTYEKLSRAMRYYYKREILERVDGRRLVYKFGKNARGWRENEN
# How it was run: as §1
# SPI1 = SPI1 (Homo sapiens, UniProt P17947 1-270); conditions: protein: recombinant; tags: N-terminal GST; dsDNA, one strand shown
# How it was run: as §1
# SPIB = SPIB (Homo sapiens, UniProt Q01892 1-262); conditions: protein: recombinant; tags: N-terminal GST; dsDNA, one strand shown
# How it was run: as §1
# ELK3 = target: T6, ELK3 (Homo sapiens, UniProt P41970 1-407); conditions: protein: recombinant; tags: N-terminal GST; dsDNA, one strand shown
# T6 sequence: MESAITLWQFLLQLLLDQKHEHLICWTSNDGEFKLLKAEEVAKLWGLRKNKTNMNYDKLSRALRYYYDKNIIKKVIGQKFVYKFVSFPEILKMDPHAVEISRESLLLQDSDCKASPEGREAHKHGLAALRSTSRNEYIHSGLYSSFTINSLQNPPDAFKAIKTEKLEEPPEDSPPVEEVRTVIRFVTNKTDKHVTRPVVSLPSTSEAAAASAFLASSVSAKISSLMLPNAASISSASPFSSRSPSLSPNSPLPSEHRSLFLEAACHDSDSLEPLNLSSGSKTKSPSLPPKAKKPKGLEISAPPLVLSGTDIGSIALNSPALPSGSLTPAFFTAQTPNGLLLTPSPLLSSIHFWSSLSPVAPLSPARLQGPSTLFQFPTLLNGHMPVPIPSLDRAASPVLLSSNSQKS
# How it was run: as §1
# FEV = target: T7, FEV (Homo sapiens, UniProt Q99581 1-238); conditions: protein: recombinant; tags: N-terminal GST; dsDNA, one strand shown
# T7 sequence: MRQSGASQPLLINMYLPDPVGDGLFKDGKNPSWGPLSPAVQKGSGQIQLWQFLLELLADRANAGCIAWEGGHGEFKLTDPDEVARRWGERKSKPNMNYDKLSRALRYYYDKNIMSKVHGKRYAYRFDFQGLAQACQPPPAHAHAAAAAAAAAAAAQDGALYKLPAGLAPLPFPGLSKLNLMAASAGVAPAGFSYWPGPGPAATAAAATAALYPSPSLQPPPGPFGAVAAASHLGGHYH
# How it was run: as §1
# ETV5 = ETV5 (Homo sapiens, UniProt P41161 1-510); conditions: protein: recombinant; tags: N-terminal GST; dsDNA, one strand shown
# How it was run: as §1
# HSF1 = HSF1 (Homo sapiens, UniProt Q00613 1-529); conditions: protein: recombinant; tags: N-terminal GST; chain copies: 3; dsDNA, one strand shown
# How it was run: as §1
# SPIC = target: T8, SPIC (Homo sapiens, UniProt Q8N5J4 1-248); conditions: protein: recombinant; tags: N-terminal GST; dsDNA, one strand shown
# T8 sequence: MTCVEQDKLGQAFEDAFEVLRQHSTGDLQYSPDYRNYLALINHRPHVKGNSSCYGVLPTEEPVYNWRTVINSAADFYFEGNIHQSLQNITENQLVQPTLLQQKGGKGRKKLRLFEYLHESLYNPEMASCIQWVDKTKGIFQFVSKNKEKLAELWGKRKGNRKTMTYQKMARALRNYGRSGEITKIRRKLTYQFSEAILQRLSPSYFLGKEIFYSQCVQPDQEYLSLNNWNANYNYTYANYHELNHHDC
# How it was run: as §1
# ELF4 = ELF4 (Homo sapiens, UniProt Q99607 1-663); conditions: protein: recombinant; tags: N-terminal GST; dsDNA, one strand shown
# How it was run: as §1
# ELK4 = target: T9, ELK4 (Homo sapiens, UniProt P28324-2 1-405); conditions: protein: recombinant; tags: N-terminal GST; dsDNA, one strand shown
# T9 sequence: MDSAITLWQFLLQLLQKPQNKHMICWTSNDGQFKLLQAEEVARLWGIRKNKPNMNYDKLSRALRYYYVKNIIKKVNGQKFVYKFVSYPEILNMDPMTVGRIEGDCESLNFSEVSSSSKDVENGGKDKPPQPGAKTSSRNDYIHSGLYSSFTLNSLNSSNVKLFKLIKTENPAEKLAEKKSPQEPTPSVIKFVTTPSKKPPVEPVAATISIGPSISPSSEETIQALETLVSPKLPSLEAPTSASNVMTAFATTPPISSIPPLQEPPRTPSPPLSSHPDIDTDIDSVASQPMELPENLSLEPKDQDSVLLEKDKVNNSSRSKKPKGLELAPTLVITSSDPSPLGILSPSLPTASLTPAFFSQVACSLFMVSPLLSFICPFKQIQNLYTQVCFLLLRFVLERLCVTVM
# How it was run: as §1
# ETV2 = target: T10, ETV2 (Homo sapiens, UniProt O00321 1-342); conditions: protein: recombinant; tags: N-terminal GST; dsDNA, one strand shown
# T10 sequence: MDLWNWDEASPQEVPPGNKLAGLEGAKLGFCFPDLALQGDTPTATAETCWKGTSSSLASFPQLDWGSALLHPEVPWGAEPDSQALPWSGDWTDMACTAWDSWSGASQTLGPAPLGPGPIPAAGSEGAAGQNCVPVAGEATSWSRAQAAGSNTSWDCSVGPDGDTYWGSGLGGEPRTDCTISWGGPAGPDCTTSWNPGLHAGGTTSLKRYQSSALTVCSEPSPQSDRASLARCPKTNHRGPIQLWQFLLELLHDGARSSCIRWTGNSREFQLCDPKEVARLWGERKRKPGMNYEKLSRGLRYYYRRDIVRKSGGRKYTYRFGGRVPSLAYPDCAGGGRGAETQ
# How it was run: as §1
# ELF3 = target: T11, ELF3 (Homo sapiens, UniProt P78545 1-371); conditions: protein: recombinant; tags: N-terminal GST; dsDNA, one strand shown
# T11 sequence: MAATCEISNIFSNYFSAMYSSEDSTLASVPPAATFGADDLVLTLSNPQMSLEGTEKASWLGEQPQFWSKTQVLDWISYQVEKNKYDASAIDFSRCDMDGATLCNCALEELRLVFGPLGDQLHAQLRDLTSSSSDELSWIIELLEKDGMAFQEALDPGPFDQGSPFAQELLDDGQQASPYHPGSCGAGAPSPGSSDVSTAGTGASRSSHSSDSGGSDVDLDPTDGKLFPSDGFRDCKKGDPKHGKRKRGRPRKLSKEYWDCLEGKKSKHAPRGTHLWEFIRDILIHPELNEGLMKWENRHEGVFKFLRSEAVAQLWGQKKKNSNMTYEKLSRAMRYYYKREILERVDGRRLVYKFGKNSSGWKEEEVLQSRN
# How it was run: as §1
# CRX = CRX (Homo sapiens, UniProt O43186 1-299); conditions: protein: recombinant; tags: N-terminal GST; dsDNA, one strand shown
# How it was run: as §1
# ETV1 = ETV1 (Homo sapiens, UniProt P50549 1-477); conditions: protein: recombinant; tags: N-terminal GST; dsDNA, one strand shown
# How it was run: as §1
# ETV1, sequence (P50549 whole entry): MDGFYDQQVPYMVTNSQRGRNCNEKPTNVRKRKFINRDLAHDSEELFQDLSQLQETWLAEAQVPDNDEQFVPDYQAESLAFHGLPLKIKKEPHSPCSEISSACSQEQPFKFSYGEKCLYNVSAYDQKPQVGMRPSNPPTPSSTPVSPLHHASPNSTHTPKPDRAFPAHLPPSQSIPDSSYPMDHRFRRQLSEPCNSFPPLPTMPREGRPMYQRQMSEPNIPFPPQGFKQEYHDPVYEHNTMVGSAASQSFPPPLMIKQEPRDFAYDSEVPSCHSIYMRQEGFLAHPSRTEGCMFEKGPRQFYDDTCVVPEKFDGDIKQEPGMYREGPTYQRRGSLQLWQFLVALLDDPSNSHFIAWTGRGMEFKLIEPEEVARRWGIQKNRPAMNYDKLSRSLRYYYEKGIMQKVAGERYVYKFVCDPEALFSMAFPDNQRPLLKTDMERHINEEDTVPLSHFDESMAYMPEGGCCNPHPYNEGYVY
# ETV5, sequence (P41161 whole entry): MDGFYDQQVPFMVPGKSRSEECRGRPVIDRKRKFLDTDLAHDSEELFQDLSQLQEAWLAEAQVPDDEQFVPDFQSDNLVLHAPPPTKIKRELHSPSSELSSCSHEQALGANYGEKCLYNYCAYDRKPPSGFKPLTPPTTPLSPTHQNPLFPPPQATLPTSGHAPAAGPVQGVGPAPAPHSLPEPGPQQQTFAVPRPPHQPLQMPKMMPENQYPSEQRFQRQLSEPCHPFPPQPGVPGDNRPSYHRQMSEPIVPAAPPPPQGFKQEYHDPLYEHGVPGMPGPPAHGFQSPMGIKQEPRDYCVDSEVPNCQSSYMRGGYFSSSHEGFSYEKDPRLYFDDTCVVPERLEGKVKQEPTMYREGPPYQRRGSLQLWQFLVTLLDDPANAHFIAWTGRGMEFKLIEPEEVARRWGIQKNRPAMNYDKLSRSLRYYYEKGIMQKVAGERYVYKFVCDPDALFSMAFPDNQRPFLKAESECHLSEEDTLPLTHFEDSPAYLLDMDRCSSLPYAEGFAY
# SPIB, sequence (Q01892 whole entry): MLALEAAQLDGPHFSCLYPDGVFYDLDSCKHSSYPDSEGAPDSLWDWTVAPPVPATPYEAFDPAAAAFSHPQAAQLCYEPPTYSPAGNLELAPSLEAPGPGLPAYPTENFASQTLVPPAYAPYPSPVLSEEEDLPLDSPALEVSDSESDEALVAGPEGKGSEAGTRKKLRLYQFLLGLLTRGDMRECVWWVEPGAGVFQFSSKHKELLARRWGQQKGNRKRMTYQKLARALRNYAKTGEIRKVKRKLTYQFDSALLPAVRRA
# ELF1, sequence (P32519 whole entry): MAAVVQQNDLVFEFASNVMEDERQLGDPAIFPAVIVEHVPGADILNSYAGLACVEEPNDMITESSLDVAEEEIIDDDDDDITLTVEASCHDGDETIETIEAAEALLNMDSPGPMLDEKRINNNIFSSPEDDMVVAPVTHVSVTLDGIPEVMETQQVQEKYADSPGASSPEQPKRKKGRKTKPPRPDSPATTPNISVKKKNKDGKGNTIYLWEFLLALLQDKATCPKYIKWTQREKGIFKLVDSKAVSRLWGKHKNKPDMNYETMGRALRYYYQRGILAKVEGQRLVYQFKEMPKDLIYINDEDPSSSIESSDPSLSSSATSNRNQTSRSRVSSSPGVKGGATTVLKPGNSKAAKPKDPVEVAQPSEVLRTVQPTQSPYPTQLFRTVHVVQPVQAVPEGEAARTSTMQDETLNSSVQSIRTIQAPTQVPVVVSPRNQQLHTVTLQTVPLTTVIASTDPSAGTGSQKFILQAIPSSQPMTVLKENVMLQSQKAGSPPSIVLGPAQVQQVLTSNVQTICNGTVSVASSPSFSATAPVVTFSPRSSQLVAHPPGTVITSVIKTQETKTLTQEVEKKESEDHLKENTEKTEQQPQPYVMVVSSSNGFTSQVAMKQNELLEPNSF
# HSF1, sequence (Q00613 whole entry): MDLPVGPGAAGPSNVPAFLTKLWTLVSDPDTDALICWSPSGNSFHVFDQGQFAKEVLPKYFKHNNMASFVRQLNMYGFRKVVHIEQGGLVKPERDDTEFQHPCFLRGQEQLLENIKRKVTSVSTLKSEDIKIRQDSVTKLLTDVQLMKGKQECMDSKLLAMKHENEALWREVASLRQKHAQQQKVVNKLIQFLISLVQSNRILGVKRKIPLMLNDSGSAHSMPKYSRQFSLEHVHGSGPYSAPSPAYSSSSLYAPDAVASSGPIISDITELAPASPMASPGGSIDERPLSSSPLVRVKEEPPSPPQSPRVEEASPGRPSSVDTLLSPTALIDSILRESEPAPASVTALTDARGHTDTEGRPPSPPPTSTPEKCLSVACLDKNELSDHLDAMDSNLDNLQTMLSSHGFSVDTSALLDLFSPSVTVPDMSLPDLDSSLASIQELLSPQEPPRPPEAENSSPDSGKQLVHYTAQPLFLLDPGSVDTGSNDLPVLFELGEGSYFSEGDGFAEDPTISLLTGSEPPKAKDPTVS
# CRX, sequence (O43186 whole entry): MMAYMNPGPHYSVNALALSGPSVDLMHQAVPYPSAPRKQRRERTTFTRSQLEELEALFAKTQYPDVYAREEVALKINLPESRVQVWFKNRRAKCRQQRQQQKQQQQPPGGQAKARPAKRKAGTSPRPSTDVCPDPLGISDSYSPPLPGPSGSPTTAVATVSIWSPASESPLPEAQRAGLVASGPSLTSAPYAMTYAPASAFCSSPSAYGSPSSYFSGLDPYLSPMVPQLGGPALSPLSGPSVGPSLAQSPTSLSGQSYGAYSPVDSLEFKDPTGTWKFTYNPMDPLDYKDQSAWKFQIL
# ELF4, sequence (Q99607 whole entry): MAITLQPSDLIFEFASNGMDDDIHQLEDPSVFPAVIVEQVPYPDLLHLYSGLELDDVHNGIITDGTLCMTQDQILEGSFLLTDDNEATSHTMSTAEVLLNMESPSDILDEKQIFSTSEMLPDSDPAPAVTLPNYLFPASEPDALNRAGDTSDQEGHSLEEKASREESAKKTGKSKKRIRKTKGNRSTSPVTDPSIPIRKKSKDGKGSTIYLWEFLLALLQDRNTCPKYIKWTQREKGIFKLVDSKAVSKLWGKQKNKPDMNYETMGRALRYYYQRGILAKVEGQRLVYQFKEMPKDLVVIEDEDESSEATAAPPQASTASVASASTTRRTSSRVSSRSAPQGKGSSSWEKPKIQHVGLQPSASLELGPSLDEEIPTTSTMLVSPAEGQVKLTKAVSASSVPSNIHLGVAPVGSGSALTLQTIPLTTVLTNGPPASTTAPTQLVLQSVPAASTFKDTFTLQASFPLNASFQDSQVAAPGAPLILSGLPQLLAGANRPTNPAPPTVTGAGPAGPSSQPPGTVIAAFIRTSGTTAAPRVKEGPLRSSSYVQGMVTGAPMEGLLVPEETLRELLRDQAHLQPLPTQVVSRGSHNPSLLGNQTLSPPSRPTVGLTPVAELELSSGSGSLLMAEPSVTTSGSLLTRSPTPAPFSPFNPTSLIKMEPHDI
sequence,measurement,setting,value
ATAACT,binding signal,FLI1,"1.23 fold enrichment (6-mer frequency, TF over GST control)"
same,binding signal,ELK1,"1.21 fold enrichment (6-mer frequency, TF over GST control)"
same,binding signal,GABPA,"1.29 fold enrichment (6-mer frequency, TF over GST control)"
same,binding signal,ERG,"1.22 fold enrichment (6-mer frequency, TF over GST control)"
same,binding signal,ELF1,"1.32 fold enrichment (6-mer frequency, TF over GST control)"
same,binding signal,EHF,"1.24 fold enrichment (6-mer frequency, TF over GST control)"
same,binding signal,SPI1,"1.22 fold enrichment (6-mer frequency, TF over GST control)"
same,binding signal,SPIB,"1.36 fold enrichment (6-mer frequency, TF over GST control)"
same,binding signal,ELK3,"1.22 fold enrichment (6-mer frequency, TF over GST control)"
same,binding signal,FEV,"1.22 fold enrichment (6-mer frequency, TF over GST control)"
same,binding signal,ETV5,"1.29 fold enrichment (6-mer frequency, TF over GST control)"
same,binding signal,HSF1,"1.15 fold enrichment (6-mer frequency, TF over GST control)"
same,binding signal,SPIC,"1.28 fold enrichment (6-mer frequency, TF over GST control)"
same,binding signal,ELF4,"1.25 fold enrichment (6-mer frequency, TF over GST control)"
same,binding signal,ELK4,"1.22 fold enrichment (6-mer frequency, TF over GST control)"
same,binding signal,ETV2,"1.39 fold enrichment (6-mer frequency, TF over GST control)"
same,binding signal,ELF3,"1.24 fold enrichment (6-mer frequency, TF over GST control)"
same,binding signal,CRX,"1.29 fold enrichment (6-mer frequency, TF over GST control)"
same,binding signal,ETV1,"1.16 fold enrichment (6-mer frequency, TF over GST control)"
